Assay outcomes from PubChem.
Only some compounds are listed: those with a hit (about 2.1% of all), similar ones and a draw of the others.
PrP UTR inh = suppresses PrP 5' UTR mRNA reporter expression; 340,000 compounds, 0.35% hits; cell-based PrP 5' UTR mRNA reporter, plate reader; inhibition, % (no concentration beside the values); AID 488862; in the data active = inhibition above about 52%; note: 0 = median of the neutral control wells
BJeLR lethal = BJeLR cell viability loss. 300,000 compounds, 0.17% hits. BJeLR (HRASV12) viability, CellTiter-Glo ATP luminescence, 48 h. inhibition, % (no concentration beside the values). AID 1554; in the data active = inhibition above about 50%; inconclusive = no clear call, values can overlap the other calls
MazEF act = increases E. coli MazEF RNase cleavage of RNA. P0AE70. FAM/BHQ RNA-DNA oligo cleavage fluorescence, 5 h. activation, % at 20 µM. 350,000 compounds, 0.32% hits; in the data active = activation above about 50%
DUSP3 inh = inhibitors of human VHR1 phosphatase (DUSP3); P51452; recombinant VHR phosphatase, pNPP absorbance; 290,000 compounds, 0.52% hits; AID 1654; inhibition, % at 13.3 µM; in the data active = inhibition above about 50%
PrPC surface inh = inhibitors of human cell surface prion protein PrPC; P04156; TR-FRET read-out; inhibition, % at 13.8 µM; 370,000 compounds, 0.43% hits; AID 720596; in the data active = inhibition above about 24%; note: 0% = median of the test wells and 100% = reference compound wells
PfHsp40 rescue = restores yeast growth despite PfHsp40 toxicity; S. cerevisiae expressing PfHsp40, growth rescue, ATP luminescence; growth rescue, % at 12.5 µM; 340,000 compounds, 0.68% hits; in the data active = growth rescue above about 28%, passing the limit was not always enough; inconclusive = no clear call, values can overlap the other calls;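 note: yeast W303a lacking pdr1 and pdr3 grown in galactose medium; growth measured after three days at 30 °C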
PrPC TRFRET cf = confirmation of inhibitors of cell surface human prion protein; shares compounds with PrPC surface inh; 1,500 compounds, 65% hits; cell surface PrPC level, TR-FRET; inhibition, % at 13.8 µM; in the data active = inhibition above about 25%
LD9 tox = LD9 cell cytotoxicity, PrPc inhibitor counter-screen | shares compounds with PrPC surface inh | LD9 cells cytotoxicity, luminescence viability | inhibition, % at 13.8 µM | 1,500 compounds, 29% hits | AID 743201; in the data active = inhibition above about 9.5%
The depositor's hits bear a star; ? = inconclusive; / = no result shown; ! = not active in a repeat.

SMILES	PrP UTR inh	BJeLR lethal	MazEF act	DUSP3 inh	PrPC surface inh	PfHsp40 rescue	PrPC TRFRET cf	LD9 tox
CN(C)c1ccc(-[n+]2c(-c3ccccc3)cc(-c3ccccc3)cc2-c2ccccc2)cc1	27.5	56.5*	25.0	21.5	30.8*	8.2	41.1*	47.2*
Cc1cc(C(=O)O)cc(S(=O)(=O)NNC(=O)c2cccs2)c1C	11.4	-0.2	-5.8	-16.2	42.0*	0.5	3.0	2.5
CCOC(=O)Cc1csc(NC(=O)c2cc3c(s2)CCCC3)n1	-32.6	9.4	2.4	-6.6	29.9*	0.1	24.6*	-5.5
O=C(O)CSc1ccnc2cc(Cl)ccc12	-0.5	5.8	3.8	13.8	47.2*	-0.2	90.3*	3.9
CCOc1ccc(-c2cc(C(=O)NCCCn3ccnc3)c3cc(Br)ccc3n2)cc1	-12.4	1.7	3.8	-9.1	25.4*	-0.4	82.3*	-0.4
Nc1nc(N)nc(-c2ccc(Oc3ccccc3)cc2)n1	-26.6	-5.0	13.8	24.3	1.8	-0.5	/	/
c1ccc2[nH]c(CSc3ncnc4c3oc3ccccc34)nc2c1	-99.9	-14.4	-7.3	7.3	28.8*	-1.4	26.4*	-1.1
CCOc1ccc(/C(O)=C2/C(=O)C(=O)N(c3ccccn3)C2c2ccc(F)cc2)c(C)c1 (configuration not stated)	-10.6	1.9	16.0	-13.7	29.4*	-0.5	63.1*	-5.9
CNC(=O)c1cc(Oc2ccc(NC(=O)Nc3ccc(Cl)c(C(F)(F)F)c3)cc2)ccn1	30.6	/	1.4	/	26.9*	?	17.3	5.9
CCOc1ccc(NC(=O)CSc2cn[nH]n2)cc1	-6.3	-6.0	5.9	/	1.4	0.4	/	/
O=C(COc1nsnc1N1CCOCC1)Nc1ccc(Cl)cc1	-26.7	-1.8	0.0	34.8	25.6*	-0.3	8.3	-2.8
CCOC(CCn1ccc(O)c(Cc2ccc(Cl)cc2)c1=O)OCC	4.6	1.5	5.9	-5.3	35.0*	1.6	11.2	-1.2
Cc1cccc(NC(=S)N/N=C/c2ccc(Cl)c([N+](=O)[O-])c2)c1	-8.6	-8.2	4.3	11.6	-8.9	-0.9	/	/
Cc1ccc(C)c(NS(=O)(=O)c2ccc(NC(=O)CSc3ccc(Cl)cc3)cc2)c1	-74.7	-6.0	3.6	-1.8	-0.8	-1.6	/	/
Cc1ccc(S(=O)(=O)N(C)CC(=O)N2CCN(Cc3ccccc3)CC2)cc1	1.3	9.0	4.3	3.6	-5.9	-0.7	/	/
NC(c1csc(NC(=O)Nc2cccc(Cl)c2)n1)C1CCCCC1 (configuration not stated)	/	/	/	/	25.6*	/	23.4	-3.0
COc1ccc(NC(=O)c2cc(-c3cc(Cl)ccc3OC)n[nH]2)cc1OC	/	/	/	/	18.7	/	/	/
O=C(CSc1nncc2ccccc12)Nc1ccc(F)cc1	-16.3	-15.9	1.8	30.5	36.6*	0.7	48.5*	-5.1
c1cnc2c(c1)ccc1cccnc12	2.1	56.1*!	7.8	1.5	25.1*	57.1*	25.4*	14.3*!
O=C(N=C1SC2CS(=O)(=O)CC2N1c1ccc(Cl)cc1)C1CCCO1 (configuration not stated)	-3.9	7.7	7.0	-5.0	8.4	-1.5	/	/
CCCn1c(=N)c(S(=O)(=O)c2ccccc2)cc2c(=O)n3ccccc3nc21	11.0	-2.3	-13.8	27.2	-4.8	-0.6	/	/
CC(C)Cc1nc(Nc2ccccc2C#N)c2nnn(Cc3ccccc3)c2n1	-44.4	-9.9	-0.7	-22.7	28.8*	4.4	13.0	0.1
Cc1noc(C)c1S(=O)(=O)N(C)C[C@H]1Oc2c(NC(=O)Nc3ccc(C(F)(F)F)cc3)cccc2C(=O)N([C@H](C)CO)C[C@@H]1C	-7.4	/	3.2	/	-12.3	-0.7	/	/
COc1cc(NC(=O)C2Cc3ccccc3CN2S(C)(=O)=O)cc(OC)c1 (configuration not stated)	4.9	-1.1	0.2	8.6	-2.0	-0.2	/	/
COc1cccc(-c2c(C(=O)N/N=C/c3sccc3C)nnn2-c2nonc2N)c1	-18.6	-5.3	3.7	9.1	-2.1	0.6	/	/
SMILES	PrP UTR inh	BJeLR lethal	MazEF act	DUSP3 inh	PrPC surface inh	PfHsp40 rescue	PrPC TRFRET cf	LD9 tox
COc1ccccc1NC(=O)CCN1CCN(C)CC1	-7.7	-1.4	4.5	-22.7	4.2	0.5	/	/
CC(C)CC(N)c1csc(Nc2ncccn2)n1 (configuration not stated)	/	/	/	/	41.5*	/	50.1*	-1.3
O=C(O)c1ccc(NC(=O)C2CC=CCC2C(=O)O)cc1 (configuration not stated)	-8.7	8.5	0.2	6.2	31.4*	1.1	6.1	-1.4
Clc1cccc(Nc2ncnc3ccc(Br)cc23)c1	0.1	-7.1	6.5	23.5	63.0*	?	75.9*	2.1
Cn1c(=O)c(C(=O)CSc2nncs2)c(N)n(Cc2ccccc2)c1=O	5.0	3.8	-13.1	10.2	66.0*	-0.4	64.8*	1.8
COc1cc(-c2ccc(N3C(c4ccsc4)=Cc4ccccc4C3CC(C)=O)cc2)cc(OC)c1OC (configuration not stated)	/	/	/	/	-1.9	/	/	/
O=C(N[C@H](C(=O)N1CCC[C@H]1C(=O)NCc1ccccc1)C1CCCCC1)c1ccc(Cl)cc1Cl	/	/	/	/	2.7	/	/	/
C=CCn1c(C)cc(C(=O)COc2ccc(C)nc2[N+](=O)[O-])c1C	8.2	3.6	-3.5	11.0	-12.4	-1.0	/	/
N#CC1c2ccccc2-n2nncc2CN1Cc1cc(Cl)cc(Cl)c1 (configuration not stated)	32.5	/	-0.5	/	68.3*	3.7	90.6*	98.0*
O=C1c2ccccc2C(=O)N1CCC1(O)C(c2ccccc2)=Nc2ccccc21 (configuration not stated)	-10.7	/	3.8	/	-7.3	-1.4	/	/
CC(C)(C)c1ccccc1OCC(=O)Nc1ccccc1C(=O)NCc1cccnc1	-6.6	3.0	8.1	25.9	6.2	1.0	/	/
C=CCn1c(CCNC(=O)c2cccs2)nnc1SCC(=O)c1ccc(Cl)cc1	0.6	3.9	4.2	25.4	1.0	1.1	/	/
C#CCOCCOCCOCCNc1nc(OC)nc(N2CCN(C(=O)[C@H](CCC(=O)O)n3cc(C(N)CO)nn3)CC2)n1 (some centres not stated)	1.2	/	7.1	/	-8.2	-1.3	/	/
CC1(C(=O)NS(=O)(=O)c2ccccc2)CCN1C(=O)c1ccccc1CCc1ccccc1 (configuration not stated)	/	/	/	/	-3.6	/	/	/
O=C(Nc1ccc(F)cc1)C(c1cc2ccccc2o1)N1CCN(c2cccc(C(F)(F)F)n2)CC1 (configuration not stated)	/	/	/	/	-2.9	/	/	/
Cc1cc(C(=O)NNc2ccc(Cl)cc2)no1	-63.4	-1.3	5.6	31.3	30.9*	5.9	33.2*	-1.6
CCNC(=O)NC(=O)CSc1cccc(C(F)(F)F)c1	-2.4	-1.9	6.0	18.9	1.9	-0.1	/	/
COc1ccc(C(=O)Nc2scc(-c3ccc(Cl)cc3Cl)c2C(N)=O)cc1	-62.3	3.3	-4.0	-4.5	68.4*	2.8	33.6*	6.0
CC(=O)n1cc(C=C2C(=O)NC(=O)NC2=O)c2ccccc21	0.5	-3.9	2.6	-19.8	0.5	-0.3	/	/
CCOc1ccc2[nH]cc(C(=O)NCc3ccccc3)c(=O)c2c1	-6.3	1.5	9.0	6.4	24.9*	0.3	17.5	5.5
